Experiment [1] can be described thus: CCTE_Simmons_MITO_basal_resp_rate: CCTE's HepG2 Seahorse XF Respirometric Screening Assay at Basal Respiratory State, Simmons Lab (AID 2284001). Conditions: actives raise or lower the signal. In a few lines:
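HepG2 respirometry; 7-pt titration 125 nM–100 uM final; kinetic OCR at 6 min intervals for 72 min; n=3 biological, technical singles; DMSO baseline, gain or loss fit; fenpyroximate (decrease) and 2,4-DNP (increase) controls.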

Experiment [2] can be described thus: CCTE_Simmons_MITO_max_resp_rate: CCTE's HepG2 Seahorse XF Respirometric Screening Assay at Maximal Respiratory State [uncoupled], Simmons Lab (AID 2284002). Conditions: actives raise or lower the signal. In a few lines: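 Read-out is oxygen consumption rate at maximal respiration, taken after FCCP uncoupling of compound-treated HepG2 cells. Seven final concentrations from 125 nM to 100 uM were tested, each in three biological replicates.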

Experiment [3] in a line: CCTE_Simmons_MITO_inhib_resp_rate: CCTE's HepG2 Seahorse XF Respirometric Screening Assay at Inhibited Respiratory State [full ETC block], Simmons Lab (AID 2284006). Conditions: actives raise or lower the signal. In a few lines:
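HepG2 oxygen consumption was measured by Seahorse XF after compound, FCCP, then rotenone/antimycin A injections. Seven concentrations from 125 nM to 100 uM (final) were tested, with 6-min kinetic reads over 72 minutes. Inhibited-state OCR was fitted bidirectionally against DMSO.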

A short description of experiment [4]: CCTE_Shafer_MEA_acute_spike_number: CCTE's Neural Acute Assay for Total Number of Spikes, Shafer Lab (AID 2284008).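 As to AC50: curve fitted for decrease in spike count so AC50 reflects inhibitors.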 In a few lines: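 Read-out is the total spike count over 40 min, expressed as percent change from each well's own pre-treatment baseline and fitted in the loss direction against DMSO. Rat cortical neurons were exposed at 0.03-40 uM on DIV 13 or 15.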

The nature of experiment [5]: CCTE_Shafer_MEA_acute_firing_rate_mean: CCTE's Neural Acute Assay for Mean Firing Rate, Shafer Lab (AID 2284009).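 Also: analyzed for loss of signal so actives lower firing rate relative to DMSO.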 In short, it runs like this:
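Percent change in well-mean firing rate was derived from extracellular spikes detected at 8x rms noise (300-5000 Hz band-pass) before and after a 40-min compound exposure. Cultures were primary rat cortical neurons, tested at 0.03-40 uM.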

A short description of experiment [6]: CCTE_Harrill_HTTr_Viability_MCF7: CCTE's 6-hour Cell Viability Assessment for the High-Throughput Transcriptomics (HTTr) Platform, in MCF-7 cells cultured in DMEM + 10% fetal bovine serum, Harrill Lab (AID 2284010). In short, it runs like this:
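MCF-7 cells in DMEM + 10% FBS, 384-well, exposed 6 h to an eight-point dilution series. Membrane integrity scored by high-content imaging of propidium iodide exclusion; bidirectional fit versus DMSO.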

A further experiment has as its system DIO1 (gene 1733). Nature of the experiment: CCTE_GLTED_hDIO1: CCTE's human Deiodinase 1 (DIO1) Inhibition Assay, Great Lakes Toxicology and Ecology Division (GLTED) Lab (AID 2283987; active = hit-call score of the fitted dose curve at least 0.9, where 1 is the maximum;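 also: isolated human DIO1 enzyme in a cell-free setup rather than cells; enzyme activity read as free iodide liberated from substrate via Sandell-Kolthoff colorimetry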). In a few lines:
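Inhibition of human deiodinase 1 is scored as reduced iodide liberation after a 3 h enzyme–chemical incubation, detected colorimetrically by the Sandell-Kolthoff reaction against DMSO controls.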

The target in experiment [7] is Nucleoli Translocation, AR (gene 367) (UniProt P10275). Description: UPITT_HCI_U2OS_AR_TIF2_Nucleoli_Agonist: University of Pittsburgh U2OS Androgen Receptor-Transcriptional Intermediary Factor 2 (AR-TIF2) Agonism High Content Imaging Assay for Nucleoli Translocation (AID 2283998; active = hit-call score of the fitted dose curve at least 0.9, where 1 is the maximum). In a few lines: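 Readout is red (AR-RFP) fluorescence localized to nucleoli, measured by high-content imaging and analysed for increase relative to DMSO. Compound series spanned 0.195 to 50 uM final in 0.5% DMSO.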
Nucleoli Translocation, AR (gene 367), sequence (P10275 whole entry, looked up): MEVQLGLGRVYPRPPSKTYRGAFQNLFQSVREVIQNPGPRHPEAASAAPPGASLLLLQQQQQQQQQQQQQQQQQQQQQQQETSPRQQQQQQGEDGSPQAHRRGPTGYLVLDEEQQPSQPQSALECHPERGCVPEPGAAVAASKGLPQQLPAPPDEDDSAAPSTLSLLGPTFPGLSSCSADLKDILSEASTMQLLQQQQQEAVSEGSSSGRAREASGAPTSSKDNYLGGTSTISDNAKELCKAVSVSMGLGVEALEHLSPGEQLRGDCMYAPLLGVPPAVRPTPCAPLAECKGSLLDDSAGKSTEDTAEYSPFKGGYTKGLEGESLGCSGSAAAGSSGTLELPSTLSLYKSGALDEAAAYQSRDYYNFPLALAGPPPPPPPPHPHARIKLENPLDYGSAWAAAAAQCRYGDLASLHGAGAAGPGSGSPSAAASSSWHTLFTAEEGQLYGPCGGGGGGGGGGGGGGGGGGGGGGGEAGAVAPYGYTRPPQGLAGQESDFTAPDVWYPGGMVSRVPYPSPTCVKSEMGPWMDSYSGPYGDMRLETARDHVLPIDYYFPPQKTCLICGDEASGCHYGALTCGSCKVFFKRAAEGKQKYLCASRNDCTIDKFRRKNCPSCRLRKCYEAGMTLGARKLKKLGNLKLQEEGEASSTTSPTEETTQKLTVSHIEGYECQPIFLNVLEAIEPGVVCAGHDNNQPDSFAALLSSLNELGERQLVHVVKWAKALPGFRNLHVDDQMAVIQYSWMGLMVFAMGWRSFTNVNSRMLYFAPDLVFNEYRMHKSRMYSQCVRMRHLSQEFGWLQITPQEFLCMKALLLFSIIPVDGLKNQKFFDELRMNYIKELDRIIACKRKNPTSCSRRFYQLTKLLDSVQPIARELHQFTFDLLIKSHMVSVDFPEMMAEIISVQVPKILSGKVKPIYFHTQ

Experiment [8] deals with Ratio of Nucleoli Translocation and Cytoplasm, AR (gene 367) (UniProt P10275). Nature of the experiment: UPITT_HCI_U2OS_AR_TIF2_Nucleoli_Cytoplasm_Ratio_Agonist: University of Pittsburgh U2OS Androgen Receptor-Transcriptional Intermediary Factor 2 (AR-TIF2) Agonism High Content Imaging Assay for Ratio of Nucleoli Translocation and Cytoplasm (AID 2284000; active = hit-call score of the fitted dose curve at least 0.9, where 1 is the maximum;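 also: hits raise the red nucleolar to cytoplasm ratio above vehicle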). In a few lines: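 Read-out first: nucleolar-to-cytoplasm ratio of red (AR-RFP) signal, quantified by high-content imaging in U2OS cells co-expressing TIF2-GFP. Activity is scored as signal increase over DMSO. Single-point screening used 20 uM final (0.2% DMSO).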
Ratio of Nucleoli Translocation and Cytoplasm, AR (gene 367), sequence (P10275 whole entry, looked up): as above

Experiment [9] in a line: CCTE_Harrill_HTTr_Viability_PRF_DMEM_12hr: (Pilot) CCTE's 12-hour Cell Viability Assessment for the High-Throughput Transcriptomics (HTTr) Platform, in MCF-7 cells cultured in phenol red-free DMEM + 10% charcoal-stripped fetal bovine serum, Harrill Lab (AID 2283977). In a few lines:
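MCF-7 cells in phenol red-free DMEM with 10% charcoal-stripped FBS exposed 12 hours to an eight-point dilution series. Viability assessed by high-content imaging of propidium iodide exclusion; bidirectional fit versus DMSO.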

Experiment [10] is described as follows: CCTE_Harrill_HTTr_Viability_PRF_DMEM_24hr: (Pilot) CCTE's 24-hour Cell Viability Assessment for the High-Throughput Transcriptomics (HTTr) Platform, in MCF-7 cells cultured in phenol red-free DMEM + 10% charcoal-stripped fetal bovine serum, Harrill Lab (AID 2283980). In short, it runs like this:
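MCF-7 cells in phenol red-free DMEM with 10% charcoal-stripped FBS, eight-point dilution series, 24 h exposure. Membrane integrity by propidium iodide exclusion with high content imaging; bidirectional fit vs DMSO.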

The nature of experiment [11]: CCTE_Harrill_HTTr_Apoptosis_DMEM_6hr: (Pilot) CCTE's 6-hour Apoptosis Assessment for the High-Throughput Transcriptomics (HTTr) Platform, in MCF-7 cells cultured in DMEM + 10% fetal bovine serum, Harrill Lab (AID 2283981). In short, it runs like this: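 Caspase-3/7 activation read by high content imaging with CellEvent Caspase 3/7 Green in MCF-7 cells (DMEM + 10% FBS), 6 h after dosing; eight-point dilution series. Bidirectional fitting relative to DMSO baseline.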

Experiment [12] can be described thus: CCTE_Harrill_HTTr_Apoptosis_DMEM_12hr: (Pilot) CCTE's 12-hour Apoptosis Assessment for the High-Throughput Transcriptomics (HTTr) Platform, in MCF-7 cells cultured in DMEM + 10% fetal bovine serum, Harrill Lab (AID 2283982). In a few lines: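 MCF-7 cells in DMEM + 10% FBS, exposed 12 h to an eight-point dilution series; caspase-3/7 activation imaged with CellEvent Green. Bidirectional fit versus DMSO.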

Experiment [13] in a line: CCTE_Harrill_HTTr_Apoptosis_DMEM_24hr: (Pilot) CCTE's 24-hour Apoptosis Assessment for the High-Throughput Transcriptomics (HTTr) Platform, in MCF-7 cells cultured in DMEM + 10% fetal bovine serum, Harrill Lab (AID 2283983). In short, it runs like this:
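MCF-7 cells in DMEM + 10% FBS, eight-point dilution series, 24 h exposure. Caspase-3/7 activation imaged by high-content imaging with CellEvent Caspase 3/7 Green. Bidirectional curve fitting against DMSO baseline.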

Experiment [14] can be described thus: CCTE_Harrill_HTTr_Apoptosis_PRF_DMEM_6hr: (Pilot) CCTE's 6-hour Apoptosis Assessment for the High-Throughput Transcriptomics (HTTr) Platform, in MCF-7 cells cultured phenol red-free DMEM + 10% charcoal-stripped fetal bovine serum, Harrill Lab (AID 2283984). In short, it runs like this: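 MCF-7 cells in phenol red-free DMEM + 10% charcoal-stripped FBS, eight-point dilution series, 6 h exposure. Caspase-3/7 activation imaged by high-content imaging with CellEvent Caspase 3/7 Green; bidirectional fit versus DMSO baseline.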

Experiment [15] is described as follows: CCTE_Harrill_HTTr_Apoptosis_PRF_DMEM_12hr: (Pilot) CCTE's 12-hour Apoptosis Assessment for the High-Throughput Transcriptomics (HTTr) Platform, in MCF-7 cells cultured in phenol red-free DMEM + 10% charcoal-stripped fetal bovine serum, Harrill Lab (AID 2283985). In a few lines:
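MCF-7 cells in phenol red-free DMEM with 10% charcoal-stripped FBS, eight-point dilution series, 12 h exposure. Caspase-3/7 activation imaged by high content imaging with CellEvent Green reagent; bidirectional fit vs DMSO.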

Experiment [16] is described as follows: CCTE_Harrill_HTTr_Apoptosis_PRF_DMEM_24hr: (Pilot) CCTE's 24-hour Apoptosis Assessment for the High-Throughput Transcriptomics (HTTr) Platform, in MCF-7 cells cultured in phenol red-free DMEM + 10% charcoal-stripped fetal bovine serum, Harrill Lab (AID 2283986). In short, it runs like this:
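MCF-7 cells in phenol red-free DMEM with 10% charcoal-stripped FBS, exposed 24 h across an eight-point dilution series. Caspase-3/7 activation imaged with CellEvent Green by high content imaging; bidirectional fitting against DMSO.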

Experiment [17] can be described thus: CCTE_Simmons_MITO_viability: CellTiter-Glo Viability Assessment for CCTE's HepG2 Seahorse XF Respirometric Screening Assay [post-hoc], Simmons Lab (AID 2284007; active = hit-call score of the fitted dose curve at least 0.9, where 1 is the maximum). In short, it runs like this:
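HepG2 cells exposed 90 min to 7 concentrations from 125 nM to 100 uM final, then ATP measured by luciferase luminescence. Three biological replicates per concentration; DMSO vehicle; dichlone control at 10 nM–100 uM.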
In general terms: Cellular ATP, detected with luciferase, serves as a proxy for viable cell number.

Experiment [18] concerns the target Ratio of Nucleoli Translocation and Cytoplasm, AR (gene 367) (UniProt P10275). Nature of the experiment: UPITT_HCI_U2OS_AR_TIF2_Nucleoli_Cytoplasm_Ratio_Antagonist: University of Pittsburgh U2OS Androgen Receptor-Transcriptional Intermediary Factor 2 (AR-TIF2) Antagonism High Content Imaging Assay for Ratio of Nucleoli Translocation and Cytoplasm (AID 2283999; active = hit-call score of the fitted dose curve at least 0.9, where 1 is the maximum;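 also: antagonists lower the DHT-driven ratio of nucleolar to cytoplasmic red signal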). In a few lines: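 U2OS cells co-expressing RFP-tagged human AR and GFP-tagged TIF2, antagonist mode with DHT as baseline. Nucleolar-to-cytoplasmic red fluorescence ratio imaged by high-content microscopy; final compound 20 uM (0.2% DMSO) primary, 0.195–50 uM (0.5% DMSO) concentration-response.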

Drawing on PubChem BioAssay (EPA / NIEHS), this text covers outcome and AC50 for 11 molecules.

Structures are written as SMILES. Inconclusive results are not listed. Calls of active or inactive are those of the source. The calls were made as follows, unless noted: active = hit-call score of the fitted dose curve at least 0.9, where 1 is the maximum; inactive = score below 0.9.

In the case of `CC(C)=CC1C(C(=O)OCc2coc(Cc3ccccc3)c2)C1(C)C` (centres undefined), the outcome in experiment [1], in [2], in [3], in [4], in experiment [5] and in experiment [6] was inactive.

Take `CCOc1nc(F)cc2nc(S(=O)(=O)Nc3c(Cl)cccc3Cl)nn12`: in the experiment with DIO1 (gene 1733), the AC50 (commonly the concentration at which the activity in the assay is half-maximal) is 38.8 µM (active). For the same molecule, the molecule was called inactive in experiment [4], in experiment [5] and in experiment [6].

For `COCc1cnc(C2=NC(C)(C(C)C)C(=O)N2)c(C(=O)O)c1` (centres undefined), the result in [7], in experiment [8] and in experiment [6] was inactive.

For the molecule `Clc1cccc(C(Cl)(Cl)Cl)n1`, the molecule was classed as inactive in experiment [7], in experiment [8] and in experiment [6].

Take `CCOC(=O)C(C)OC(=O)c1cc(Oc2ccc(C(F)(F)F)cc2Cl)ccc1[N+](=O)[O-]` (centres undefined): the result in experiment [9], in [10], in experiment [11], in [12], in experiment [13] and in [14] was inactive. In addition, the result in experiment [15], in [16] and in experiment [6] was inactive. Also, the figures for the AC50 in experiment [4] and in [5] were 5.49 µM (active) and 5.46 µM (active), respectively.

For `N#Cc1c[nH]cc1-c1cccc2c1OC(F)(F)O2`, the AC50 in [1] is 77.1 µM (active); in [4], 4.28 µM (active); in experiment [5], 4.27 µM (active). Besides, the molecule was classed as inactive in experiment [3], in experiment [17] and in experiment [6].

`OC(c1ccc(Cl)cc1)(c1ccc(Cl)cc1)C(Cl)(Cl)Cl`: the AC50 was 70.4 µM (active) with DIO1 (gene 1733), 1.83 µM (active) in [4], 2.15 µM (active) in [5] and 38.6 µM (active) in experiment [6].

Turning to `Cn1c(-c2ccccc2)cc(-c2ccccc2)[n+]1C`, the AC50 in experiment [1] is 41.9 µM (active); in [2] it was 20 µM (active); in [4], 1.05 µM (active); in experiment [5] it was 1.05 µM (active). Also, the molecule was classed as inactive in experiment [3], in [17] and in [6].

Regarding `O=C1C2CC=CCC2C(=O)N1SC(Cl)(Cl)Cl` (centres undefined), the values for the AC50 (in the experiment with DIO1 (gene 1733); in experiment [1]; in experiment [2]) were 53.8 µM (active), 59.9 µM (active) and 67.8 µM (active), respectively. Moreover, the call in experiment [3], in experiment [17] and in experiment [6] was inactive.

With `COP(=S)(OC)SCn1nnc2ccccc2c1=O`, the AC50 in the experiment on DIO1 (gene 1733) was 47.3 µM (active). The outcome in [7], in experiment [18], in experiment [4], in [5] and in experiment [6] was inactive.

Turning to `CN/C(=N\[N+](=O)[O-])NCc1cnc(Cl)s1`, the molecule was called inactive in [4], in experiment [5] and in experiment [6].
